PubChem BioAssay (EPA / NIEHS)
Calls of active or inactive are those of the source. How the source made its calls: active means hit-call score of the fitted dose curve at least 0.9, where 1 is the maximum; inactive means score below 0.9.

Columns and labels:
[1] = ATG_E_Box_CIS: Attagene CIS-FACTORIAL HepG2 Assay for human Enhancer Box (E-box) (AID 2282936); conditions: HepG2 E-box cis-reporter transcription, actives raise or lower the signal
Summary of the method: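 HepG2 cells transiently transfected with multiplexed cis-element reporter units, dosed 24 h; reporter mRNA quantified by RT-PCR, 6-FAM labelling, HpaI digestion and capillary electrophoresis. E-box (USF1) signal fitted bidirectionally vs DMSO.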

[2] = ATG_M_61_CIS: Attagene CIS-FACTORIAL HepG2 Assay for M61 Transcription Factor (Internal Marker) (AID 2282937); conditions: HepG2 Attagene CIS-FACTORIAL M61 internal marker reporter; actives raise or lower the signal
Summary of the method: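 Transfect HepG2 with MRTUs; dose 24 h; isolate RNA; reverse-transcribe with DNase I treatment; PCR-amplify, FAM-label and cut with HpaI for 2 h at 37 C; resolve by CE. Bidirectional fitting against DMSO.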

[3] = ATG_EGR_CIS: Attagene CIS-FACTORIAL HepG2 Assay for human Early Growth Response 1 (EGR1) (AID 2282938); conditions: HepG2 Attagene CIS-FACTORIAL EGR reporter mRNA; actives raise or lower the signal
Summary of the method: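 After a 24 h treatment of transiently transfected HepG2 cells, total RNA was reverse-transcribed and reporter sequences PCR-amplified, labelled and run on capillary electrophoresis. Reporters sit under cis-regulatory promoters sensing endogenous factors.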

[4] = ATG_M_19_CIS: Attagene CIS-FACTORIAL HepG2 Assay for M19 Transcription Factor (Internal Marker) (AID 2282939); conditions: HepG2 Attagene CIS-FACTORIAL M19 internal marker reporter; actives raise or lower the signal
Summary of the method: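 In this multiplexed cell assay, transiently transfected HepG2 reporter units report endogenous transcription-factor activity; after 24 hours of treatment, labelled reporter cDNA fragments are quantified by capillary electrophoresis and fitted bidirectionally against DMSO.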

[5] = ATG_ERE_CIS: Attagene CIS-FACTORIAL HepG2 Assay for Estrogen Response Element (ERE) (AID 2282940); conditions: HepG2 ERE cis-reporter, Attagene RNA transcript; actives raise or lower the signal
Summary of the method: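 Measuring endogenous transcription factor output, the assay doses transfected HepG2 cells for 24 hours and quantifies reporter transcripts by fluorescent RT-PCR and capillary electrophoresis, with DMSO as baseline.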

[6] = ATG_Ets_CIS: Attagene CIS-FACTORIAL HepG2 Assay for human Erythroblast Transformation Specific (ETS) (AID 2282941); conditions: HepG2 ETS cis-reporter transcription, actives raise or lower the signal
Summary of the method: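 HepG2 cells transiently transfected with cis-promoter reporter transcription units were dosed for 24 h; reporter mRNA was measured by RT-PCR, 6-FAM primer extension, HpaI digestion and capillary electrophoresis, with bidirectional fitting against DMSO baseline.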

[7] = biological target: Hepatocyte nuclear factor 3-beta (Homo sapiens) (UniProt Q9Y261); assay: ATG_FoxA2_CIS: Attagene CIS-FACTORIAL HepG2 Assay for human Forkhead box A2 (FOXA2) (AID 2282942); conditions: HepG2 cis-reporter transcription factor activity, 24 h; actives raise or lower the signal
Summary of the method: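 24 h dosing of HepG2 bearing cis-reporter constructs; mRNA readout by RT-PCR/CE fluorescence; bidirectional fit, DMSO baseline.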

[8] = ATG_FoxO_CIS: Attagene CIS-FACTORIAL HepG2 Assay for human Forkhead box O (FoxO) (AID 2282943); conditions: HepG2 Attagene cis-reporter, FoxO element, mRNA; actives raise or lower the signal
Summary of the method: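 HepG2 cells transiently transfected with cis-element-driven reporter units report endogenous FoxO activity. After 24 h chemical exposure, reporter mRNA quantified by RT-PCR, fluorescent labeling, HpaI digestion and capillary electrophoresis; bidirectional fit versus DMSO.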

[9] = ATG_GATA_CIS: Attagene CIS-FACTORIAL HepG2 Assay for human GATA Binding Protein (AID 2282944); conditions: HepG2 GATA cis-element reporter, Attagene multiplex mRNA; actives raise or lower the signal
Summary of the method: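 Measures endogenous transcription factor-driven reporter mRNA in HepG2 cells transiently carrying cis-regulated constructs. 24 h dosing; RNA via oligo(dT) reverse transcription, PCR, HpaI digestion, capillary electrophoresis; fitted relative to DMSO.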

[10] = ATG_GLI_CIS: Attagene CIS-FACTORIAL HepG2 Assay for human Zinc Finger Protein GLI1 (AID 2282945); conditions: HepG2, Attagene cis-factorial reporter mRNA, GLI element; actives raise or lower the signal
Summary of the method: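 Transiently transfected HepG2 cells report endogenous transcription factor activity via cis-element-driven reporter units. After 24 h compound exposure, reporter mRNA was measured by RT-PCR with capillary electrophoresis; bidirectional fitting against DMSO baseline.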

[11] = ATG_GRE_CIS: Attagene CIS-FACTORIAL HepG2 Assay for human Glucocorticoid Response Elements (GRE) (AID 2282947); conditions: HepG2 GRE cis-reporter, Attagene multiplex mRNA; actives raise or lower the signal
Summary of the method: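 Transiently transfected HepG2 cells carrying GRE cis-reporter units (endogenous TF activity) dosed 24 h; reporter mRNA quantified by RT-PCR, 6-FAM labelling, HpaI digestion and capillary electrophoresis. Bidirectional fit versus DMSO baseline.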

[12] = ATG_ISRE_CIS: Attagene CIS-FACTORIAL HepG2 Assay for human Interferon Regulatory Factor 1 (IRF1) binding to an Interferon-Stimulated Response Element (ISRE) (AID 2282948); conditions: HepG2 ISRE cis-reporter (Attagene), mRNA transcription readout; actives raise or lower the signal
Summary of the method: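 HepG2 cells transiently transfected with multiplexed cis-promoter reporter units; after 24 h compound exposure, reporter mRNA quantified by RT-PCR, FAM labelling, HpaI digestion and capillary electrophoresis. Bidirectional fit versus DMSO baseline.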

[13] = ATG_M_32_CIS: Attagene CIS-FACTORIAL HepG2 Assay for M32 Transcription Factor (Internal Marker) (AID 2282949); conditions: HepG2 Attagene cis-factorial M32 reporter, mRNA; actives raise or lower the signal;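 further: background control marker of the multiplexed CIS panel rather than a real target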
Summary of the method: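 Fluorescent capillary electrophoresis peaks of HpaI-digested, FAM-labelled RT-PCR reporter products give the signal. Source: transiently transfected human liver HepG2 cells, 24 h after chemical dosing; bidirectional fitting against DMSO.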

[14] = ATG_M_06_CIS: Attagene CIS-FACTORIAL HepG2 Assay for M06 Transcription Factor (Internal Marker) (AID 2282950); conditions: HepG2 Attagene CIS-FACTORIAL M06 internal marker reporter; actives raise or lower the signal
Summary of the method: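 One of many multiplexed endpoints: HepG2 reporter mRNA after 24 h dosing, detected by RT-PCR and capillary electrophoresis fluorescence; gain or loss of signal analysed against DMSO.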

[15] = biological target: Hypoxia-inducible factor 1-alpha (Homo sapiens) (UniProt Q16665); assay: ATG_HIF1a_CIS: Attagene CIS-FACTORIAL HepG2 Assay for human Hypoxia Inducible Factor 1 (HIF1A) (AID 2282951); conditions: HepG2 Attagene cis-factorial HIF1a reporter transcription; actives raise or lower the signal
Summary of the method: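 After 24 h chemical exposure of reporter-transfected HepG2 cells, reporter cDNA was PCR-amplified, labelled by 6-FAM primer extension (2 min 95 C, 20 s 68 C, 10 min 72 C), HpaI-cut (2 h, 37 C) and analysed by CE.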

[16] = biological target: Hepatocyte nuclear factor 6 (Homo sapiens) (UniProt Q9UBC0); assay: ATG_HNF6_CIS: Attagene CIS-FACTORIAL HepG2 Assay for human Hepatocyte Nuclear Factor 6 (HNF6) (AID 2282952); conditions: HepG2 Attagene cis-factorial HNF6 reporter transcription; actives raise or lower the signal
Summary of the method: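 HepG2 cells transiently transfected with cis-element-driven multiple reporter transcription units, dosed 24 h; reporter mRNA quantified by RT-PCR, FAM primer extension, HpaI digestion and capillary electrophoresis; bidirectional fit versus DMSO baseline.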

[17] = biological target: Heat shock factor protein 1 (Homo sapiens) (UniProt Q00613); assay: ATG_HSE_CIS: Attagene CIS-FACTORIAL HepG2 Assay for human Heat Shock Transcription Factor 1 (HSE) (AID 2282953); conditions: HepG2 HSE cis-reporter, Attagene RNA transcription; actives raise or lower the signal
Summary of the method: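 Using HepG2 with transfected cis-driven reporter constructs, compound effects on endogenous factor activity are scored as reporter mRNA change at 24 h. Detection: RT-PCR, HpaI digestion, capillary electrophoresis; bidirectional fitting to DMSO.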

[18] = ATG_MRE_CIS: Attagene CIS-FACTORIAL HepG2 Assay for human Metal Responsive Element (MRE) (AID 2282954); conditions: HepG2 MRE cis-reporter transcription, Attagene multiplex; actives raise or lower the signal
Summary of the method: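 HepG2 cells transiently transfected with cis-element-driven reporter units; mRNA measured 24 h after dosing. Reporter transcripts quantified by RT-PCR, FAM labelling, HpaI digestion and capillary electrophoresis; bidirectional fit versus DMSO.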

[19] = ATG_PBREM_CIS: Attagene CIS-FACTORIAL HepG2 Assay for human Phenobarbital-responsive Enhancer Module (PBREM) (AID 2282955); conditions: HepG2 PBREM cis-reporter, Attagene multiplexed transcription; actives raise or lower the signal
Summary of the method: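 Measures endogenous factor action on a phenobarbital-responsive enhancer module. HepG2 transiently carrying cis reporters, 24 h treatment, mRNA read-out by RT-PCR plus capillary electrophoresis.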

Measured: AC50

Chain of Hepatocyte nuclear factor 6 (Homo sapiens) (Q9UBC0 whole entry, looked up): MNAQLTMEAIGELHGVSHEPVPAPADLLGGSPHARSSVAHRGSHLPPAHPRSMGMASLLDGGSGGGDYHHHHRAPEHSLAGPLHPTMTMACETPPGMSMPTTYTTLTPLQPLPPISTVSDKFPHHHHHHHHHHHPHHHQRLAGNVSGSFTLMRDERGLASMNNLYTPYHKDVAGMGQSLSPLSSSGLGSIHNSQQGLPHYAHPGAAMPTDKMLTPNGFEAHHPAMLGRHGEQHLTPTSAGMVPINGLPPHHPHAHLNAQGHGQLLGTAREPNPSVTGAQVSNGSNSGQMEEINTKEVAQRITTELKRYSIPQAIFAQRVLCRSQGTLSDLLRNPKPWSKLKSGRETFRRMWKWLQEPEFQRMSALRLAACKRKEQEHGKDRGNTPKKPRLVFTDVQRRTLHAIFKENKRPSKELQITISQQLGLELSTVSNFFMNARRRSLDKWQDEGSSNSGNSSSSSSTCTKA
Chain of Hypoxia-inducible factor 1-alpha (Homo sapiens) (Q16665 whole entry, looked up): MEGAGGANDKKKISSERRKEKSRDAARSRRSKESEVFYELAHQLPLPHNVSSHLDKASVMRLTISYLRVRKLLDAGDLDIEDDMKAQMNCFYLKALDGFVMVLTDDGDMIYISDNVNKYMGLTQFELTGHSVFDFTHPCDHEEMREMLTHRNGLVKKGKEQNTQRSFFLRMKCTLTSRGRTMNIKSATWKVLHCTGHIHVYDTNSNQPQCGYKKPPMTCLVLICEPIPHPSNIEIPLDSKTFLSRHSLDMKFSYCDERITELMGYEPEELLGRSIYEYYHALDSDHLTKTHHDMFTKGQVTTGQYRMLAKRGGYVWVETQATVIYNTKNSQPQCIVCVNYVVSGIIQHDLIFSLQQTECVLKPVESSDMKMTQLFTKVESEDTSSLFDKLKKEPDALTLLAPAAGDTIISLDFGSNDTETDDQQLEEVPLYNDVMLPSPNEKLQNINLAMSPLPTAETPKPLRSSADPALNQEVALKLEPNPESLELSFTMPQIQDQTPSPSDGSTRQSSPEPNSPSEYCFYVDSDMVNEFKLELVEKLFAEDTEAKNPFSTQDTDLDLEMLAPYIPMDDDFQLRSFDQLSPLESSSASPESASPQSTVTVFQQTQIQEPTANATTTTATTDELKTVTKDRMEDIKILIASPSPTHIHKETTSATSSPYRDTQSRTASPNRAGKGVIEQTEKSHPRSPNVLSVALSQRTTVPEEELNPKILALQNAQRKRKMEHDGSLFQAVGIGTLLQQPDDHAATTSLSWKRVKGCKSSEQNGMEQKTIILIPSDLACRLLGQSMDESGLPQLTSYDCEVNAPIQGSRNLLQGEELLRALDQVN
Chain of Hepatocyte nuclear factor 3-beta (Homo sapiens) (Q9Y261 whole entry, looked up): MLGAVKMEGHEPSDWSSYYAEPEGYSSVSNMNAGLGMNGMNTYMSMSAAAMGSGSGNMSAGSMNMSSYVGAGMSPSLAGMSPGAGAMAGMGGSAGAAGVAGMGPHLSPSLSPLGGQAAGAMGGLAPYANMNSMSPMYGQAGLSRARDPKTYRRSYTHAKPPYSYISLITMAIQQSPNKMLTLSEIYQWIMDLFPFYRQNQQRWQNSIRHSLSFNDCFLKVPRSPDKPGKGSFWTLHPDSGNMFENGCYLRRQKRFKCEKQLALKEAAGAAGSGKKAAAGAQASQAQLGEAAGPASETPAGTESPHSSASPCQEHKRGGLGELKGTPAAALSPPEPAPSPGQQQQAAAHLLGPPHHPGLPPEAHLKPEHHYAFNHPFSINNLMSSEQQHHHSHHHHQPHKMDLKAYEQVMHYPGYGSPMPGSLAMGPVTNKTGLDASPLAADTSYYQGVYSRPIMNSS
Chain of Heat shock factor protein 1 (Homo sapiens) (Q00613 whole entry, looked up): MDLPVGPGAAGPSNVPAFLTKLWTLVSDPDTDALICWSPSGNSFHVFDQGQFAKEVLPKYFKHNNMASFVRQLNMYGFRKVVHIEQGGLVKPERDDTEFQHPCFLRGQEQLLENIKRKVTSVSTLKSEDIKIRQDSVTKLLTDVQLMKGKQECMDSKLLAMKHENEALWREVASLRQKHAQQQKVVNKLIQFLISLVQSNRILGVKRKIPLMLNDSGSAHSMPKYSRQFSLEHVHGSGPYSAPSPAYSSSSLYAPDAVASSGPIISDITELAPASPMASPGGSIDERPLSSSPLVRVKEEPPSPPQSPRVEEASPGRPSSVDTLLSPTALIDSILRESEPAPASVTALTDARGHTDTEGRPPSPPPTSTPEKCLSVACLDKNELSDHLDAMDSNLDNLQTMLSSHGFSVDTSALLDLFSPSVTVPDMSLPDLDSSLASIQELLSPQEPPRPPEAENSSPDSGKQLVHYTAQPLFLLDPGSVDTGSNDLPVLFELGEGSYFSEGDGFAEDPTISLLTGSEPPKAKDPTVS

Cc1ccc2c(c1)C(=O)c1ccccc1C2=O
active: [5] 12.2 µM
inactive: all other assays above

CCCCCCCCCCCCCCCCCC#N
inactive: all assays above

CC1(C)O[C@@H]2C[C@H]3[C@@H]4C[C@H](F)C5=CC(=O)C=C[C@]5(C)[C@@]4(F)[C@@H](O)C[C@]3(C)[C@]2(C(=O)CO)O1
active: [5] 4.27 µM | [11] 563 nM
not listed: [19]
inactive: all other assays above

C=CCOCC(O)CCl (stereo not drawn)
not listed: [19]
inactive: all other assays above

CCOC(=O)c1ccc(N(C)C)cc1
not listed: [17]
inactive: all other assays above

CC(C)CCCCCOC(=O)CCS
inactive: all assays above

CCC(CO)CO
not listed: [16] | [19]
inactive: all other assays above
